Test results as given in the supplement of paper PMC10681739.

How the values were obtained:
ETS1 [1] = target: T1, ETS1 (UniProt P14921); assay: ETS1 binding intensity (PBM fluorescence), ETS1 alone (arbitrary fluorescence units); higher = stronger binding; settings: ETS1 concentration 1 nM; RUNX1 concentration 0 nM
T1 sequence: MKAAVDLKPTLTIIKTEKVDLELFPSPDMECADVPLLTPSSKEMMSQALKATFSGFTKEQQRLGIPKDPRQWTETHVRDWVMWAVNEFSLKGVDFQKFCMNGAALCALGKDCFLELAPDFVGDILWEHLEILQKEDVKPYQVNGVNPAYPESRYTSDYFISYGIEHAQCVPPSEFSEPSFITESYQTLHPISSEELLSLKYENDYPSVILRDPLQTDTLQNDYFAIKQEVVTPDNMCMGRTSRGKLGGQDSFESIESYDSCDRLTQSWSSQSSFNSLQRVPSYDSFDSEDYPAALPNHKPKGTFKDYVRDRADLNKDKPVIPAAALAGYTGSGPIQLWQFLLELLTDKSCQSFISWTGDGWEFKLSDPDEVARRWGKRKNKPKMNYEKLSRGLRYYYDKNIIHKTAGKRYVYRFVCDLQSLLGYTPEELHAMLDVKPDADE

RUNX1 [2] = target: RUNX1 (UniProt Q01196); assay: RUNX1 binding intensity (PBM fluorescence), RUNX1 alone (arbitrary fluorescence units); higher = stronger binding; settings: RUNX1 concentration 2 nM; ETS1 concentration 0 nM
Experimental: (§1)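 Cooperative gcPBM on 36-bp genomic probes with neighbouring ETS1 and RUNX1 sites. Recombinant human RUNX1 (2 nM) was incubated alone or with ETS1 (25 nM) and detected with anti-RUNX1 antibody plus Alexa488 secondary. Values are medians over 4 replicate spots; the RUNX1+ETS1 data were normalised to the RUNX1-only data. The probes sit in constant array flanks that are not printed.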

ETS1 [3] = target: T1, ETS1; assay: ETS1 binding intensity (PBM fluorescence) in presence of RUNX1, normalised to ETS1-only experiment (arbitrary fluorescence units); higher = stronger binding; settings: ETS1 concentration 1 nM; RUNX1 concentration 25 nM
RUNX1 [4] = target: RUNX1 (UniProt Q01196); assay: RUNX1 binding intensity (PBM fluorescence) in presence of ETS1, normalised to RUNX1-only experiment (arbitrary fluorescence units); higher = stronger binding; settings: RUNX1 concentration 2 nM; ETS1 concentration 25 nM
Experimental: as §1
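For RUNX1 binding intensity (PBM fluorescence) in presence of ETS1, normalised to RUNX1-only experiment in this document: Full-length recombinant human ETS1 or RUNX1 bound to double-stranded 36-bp genomic probes on microarrays, detected by protein-specific primary antibody and Alexa488 secondary, spot fluorescence as median of four replicate spots.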
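For RUNX1 binding intensity (PBM fluorescence), RUNX1 alone in this document: Full-length recombinant human RUNX1 bound to double-stranded 36-bp genomic probes on a high-density microarray, scored as Alexa488 fluorescence per spot via anti-RUNX1 antibody, median of four replicate spots.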

Sequence of RUNX1 (Q01196 whole entry): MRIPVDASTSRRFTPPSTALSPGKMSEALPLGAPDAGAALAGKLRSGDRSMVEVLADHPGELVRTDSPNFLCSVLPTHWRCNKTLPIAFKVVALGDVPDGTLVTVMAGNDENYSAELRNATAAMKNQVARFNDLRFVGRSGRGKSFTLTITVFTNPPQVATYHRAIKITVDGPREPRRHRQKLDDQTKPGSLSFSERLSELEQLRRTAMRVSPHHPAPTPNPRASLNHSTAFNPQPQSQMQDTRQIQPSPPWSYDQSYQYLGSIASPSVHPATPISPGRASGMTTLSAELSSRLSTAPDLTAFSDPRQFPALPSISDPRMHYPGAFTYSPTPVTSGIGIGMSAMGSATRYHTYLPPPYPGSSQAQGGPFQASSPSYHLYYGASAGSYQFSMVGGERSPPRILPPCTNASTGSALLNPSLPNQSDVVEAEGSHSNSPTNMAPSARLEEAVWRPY

| Sequence | ETS1 binding intensity (ETS1 [1]) | RUNX1 binding intensity (RUNX1 [2]) | ETS1 binding intensity (ETS1 [3]) | RUNX1 binding intensity (RUNX1 [4]) |
| --- | --- | --- | --- | --- |
| CTTCGACCCCGGAAGCGCTAACCACCCCGGGGGCCG | 4160 | 797 | 5880 | 1370 |
| GCTGCTTCCGGCCGCTGGTCGCAGGGCTGCGGGACT | 865 | 677 | 1000 | 1760 |
| ACTGGCTTCACTTCCTCCGCGGTTCCTCGGAGCCGC | 497 | 917 | 514 | 1730 |
| CCTCAAAACCCGGAAACGCCTTGCGGGGCAGTGTGG | 3330 | 789 | 4480 | 1400 |
| AGTCCTGCCCACTTCCTGCCGCAAGAGAAATCCACT | 1930 | 1250 | 3260 | 9180 |
| CAGCAAAAGGCAGGATGTGGTTAAAACTGTGCTCTG | 4320 | 1110 | 29000 | 17100 |
| AGAAGGAACTACACAGGAAACCCACTGCCTCGATGG | 2430 | 691 | 1640 | 865 |
| ACCTCTCTCACTTCCTACCAGAGAACCACAGCCAAG | 538 | 1490 | 404 | 2150 |
| AAAGCAAAGTCAAGAGGATGTGGTGACCAATTCTGC | 1320 | 685 | 2860 | 855 |
| GCCCAGGCAGGAAGCCAGGCGCCCACAGGTTGGCAG | 990 | 643 | 1090 | 923 |
| CACCCAGTTTGAACTTCCTGGCGGTTTTGTTTACAC | 673 | 972 | 853 | 1730 |
| AACGACAAACCGGAAGTATGGTTTGCCGCCTGAAGC | 17000 | 754 | 19500 | 1620 |
| GCCCACTTCCTGCCGTAAGAGAAAACCACTAACACA | 890 | 1970 | 2190 | 4760 |
| AATCCACCGGAAACACTTAGACGCCGCAACCCCAGT | 3660 | 895 | 5740 | 1590 |
| AAGGCGGTACTTCCTCCAGCATTTGCCGCAAGTTAT | 417 | 768 | 535 | 1250 |
| TTGCACACGTGGGCGGGAAGTGGTTAAGCGGCCTCA | 1020 | 725 | 4280 | 1210 |
| AAATCACGTACCCGGAAACCACATGCACAGAAGTGG | 2010 | 980 | 2930 | 1550 |
| TGTGCTGACTACAGGATGCTGTGGTTAGTCAGGTTG | 1690 | 809 | 13800 | 1720 |
| AGCAACAGGAAAGAACAGCCTGACCACAGCAGCCAC | 393 | 948 | 727 | 1050 |
| TTCTTCACTTCCTTCTCTCCGTGGTTTCGCCATTAG | 513 | 2260 | 436 | 3130 |
| TATTCAGGCTTCCGGGTGATGTTTGTGGCCACCCGG | 3800 | 671 | 5020 | 1510 |

| Sequence | ETS1 binding intensity (ETS1 [1]) | RUNX1 binding intensity (RUNX1 [2]) | ETS1 binding intensity (ETS1 [3]) | RUNX1 binding intensity (RUNX1 [4]) |
| --- | --- | --- | --- | --- |
| CCCGCCACTTCCCTGCCTCTGCGGGAGCCCCCCAGC | 573 | 938 | 545 | 1430 |
| GAAGAGGGTGGAGAAGGAAGTGGTCACACCACTTGC | 1140 | 675 | 2380 | 929 |
| GCGCGGGCAACTTCCGGTGTGGGTGACGAGTGGTGG | 10900 | 778 | 12700 | 2700 |
| TGCCACATCCTGCCCCTCCCCAGGTCTAACCACCAA | 696 | 1260 | 754 | 3360 |
| ATCTTAAGTGTTTCCTGACACCACAAATCCCCAAAC | 501 | 1020 | 507 | 1020 |
| AGGCTTCCGGCCACGCCCCCTTCCCGCGGTTGCTAG | 704 | 748 | 1140 | 2360 |
| CTGCCGGAAGCTGCCCCTCCACCATTTTGTGGCCCG | 1770 | 818 | 1850 | 1280 |
| GTCTGCTTAAAAACAGGAAACCACATATCTCCACCC | 3670 | 1600 | 10700 | 1990 |
| CAGAAAAGGCAGGAAGTGGTACAAACCACAAAAGGC | 5820 | 1320 | 49600 | 8000 |
| ACATGGTCTCGCTTCCTGTTTACACCACAGAAAGCT | 2820 | 1040 | 4140 | 1850 |
| GAAAGGGTTCATCCAGGAAACCACAACCCAGTGCCG | 808 | 1440 | 1820 | 2110 |
| GCCTGCACCCTAGTTCCGGTGTGGGTGGAGGGGCCG | 1040 | 4050 | 999 | 4850 |
| CATACAGGATGCTGGGGTATGTAAAACAAACCACGG | 708 | 775 | 678 | 964 |
| CCCAACCATTTCCGCCACACCTCCAACCCACTGCCG | 647 | 2030 | 542 | 4660 |
| AAACATCATAGGAAGTGGATTTTGTGGTGAGAGACA | 1160 | 870 | 3880 | 1130 |
| CCGATGGCGGCGGAACTGTGGTCAGGGCTGCCCTGA | 365 | 825 | 510 | 921 |
| GGAGAGTTGACTTCCGGCGGCTTGTGGGAGTGCTGG | 2740 | 771 | 2640 | 1820 |
| CGGCAGGGAAGCAGGAAACCGCGAGTGGAGAAAGGG | 1790 | 1160 | 3790 | 2170 |
| ATGAACCACTTCCTGTGTGTTCCCACAGAGGTCAGG | 2670 | 742 | 4320 | 7110 |
| TGCTTCTGAGGAAGTGATCTGTGGTCAAAGAAAGAA | 747 | 891 | 2040 | 1180 |
| ATGGGGAACGGGAAATACGGCGGGAACCACAATCGC | 734 | 777 | 1700 | 1020 |
